The structures appear in SMILES notation. Inconclusive results are not listed. A number with no mark means an inactive call. Unless noted, calls come from the whole dose curve.

Experimental findings from PubChem BioAssay (Tox21) are described below.
% is set by controls: 0 for no effect and ±100 for the full control effect.

Sequence of Progesterone receptor (Homo sapiens) (P06401 whole entry, looked up): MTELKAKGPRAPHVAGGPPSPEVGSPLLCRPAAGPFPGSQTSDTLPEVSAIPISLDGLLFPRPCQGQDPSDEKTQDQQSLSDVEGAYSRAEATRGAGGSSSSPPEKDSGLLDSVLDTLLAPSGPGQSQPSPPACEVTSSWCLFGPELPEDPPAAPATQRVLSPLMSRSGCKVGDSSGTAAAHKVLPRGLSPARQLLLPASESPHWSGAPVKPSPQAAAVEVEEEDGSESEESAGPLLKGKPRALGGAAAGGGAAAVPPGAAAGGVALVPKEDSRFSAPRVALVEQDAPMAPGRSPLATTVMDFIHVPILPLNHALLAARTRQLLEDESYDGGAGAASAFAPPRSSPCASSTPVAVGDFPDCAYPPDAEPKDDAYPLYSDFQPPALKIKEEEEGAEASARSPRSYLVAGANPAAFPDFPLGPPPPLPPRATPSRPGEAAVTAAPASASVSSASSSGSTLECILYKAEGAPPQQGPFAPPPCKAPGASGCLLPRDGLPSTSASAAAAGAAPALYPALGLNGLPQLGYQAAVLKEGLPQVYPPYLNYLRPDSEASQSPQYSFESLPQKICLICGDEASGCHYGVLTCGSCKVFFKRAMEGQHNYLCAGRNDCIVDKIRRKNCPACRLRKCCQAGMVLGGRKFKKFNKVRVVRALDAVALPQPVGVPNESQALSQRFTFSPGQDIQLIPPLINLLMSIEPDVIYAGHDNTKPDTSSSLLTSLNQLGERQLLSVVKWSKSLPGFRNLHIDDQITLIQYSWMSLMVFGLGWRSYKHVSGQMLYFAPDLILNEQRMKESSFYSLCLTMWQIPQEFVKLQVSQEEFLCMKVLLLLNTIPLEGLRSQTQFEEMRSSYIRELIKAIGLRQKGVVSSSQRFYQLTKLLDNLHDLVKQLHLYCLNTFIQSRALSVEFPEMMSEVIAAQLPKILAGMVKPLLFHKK

One assay concerns the target Progesterone receptor (Homo sapiens) (UniProt P06401). Nature of the assay: qHTS assay to identify small molecule antagonists of the progesterone receptor (PR) signaling pathway (AID 1346795; active = well fitted inhibition curve with a large enough effect in the signal ratio in the repeat runs, not every such curve was filed as active; the % refers to the signal ratio). The note with it: PR-UAS-bla HEK293T, beta-lactamase FRET ratio, 16 h; series mostly up to 92.4 µM; activity change, negative = inhibition: at the top concentration. The gist of the method: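 Antagonist mode: compounds tested against 1 nM (final) promegestone stimulation in HEK293T cells expressing PR-UAS-bla reporter, 16 hr at 37C, 5% CO2; beta-lactamase activity detected via B/G FRET substrate after 2 hr at room temperature.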
In general terms: qHTS replaces the single test concentration by a dilution series.
As for `O=C(O)CCNC(=O)c1ccccc1`, the “activity change, negative = inhibition” value was 10.2% [at 42.5 µM].
On the same count and under the same terms, as for `CC(C)CCC(=O)CCC(C)C`, the figure is 4.93%; as for `CC(C)C(=O)c1ccccc1`, 0.829%.
Same read-out and setting: to `FC(F)(F)/C(=N\OCC1OCCO1)c1ccc(Cl)cc1` belongs 1.64%; to `OCCCCCCCl`, -0.864%.
Consider `CCCCCCCCOC(C)=O`, for which the “activity change, negative = inhibition” value is 11.9%.
Same read-out and setting: as for `Nc1ccc(S(=O)(=O)Nc2ccccn2)cc1`, the figure is 8.08% [at 42.5 µM]; as for `CC1=CC[C@H](CC=O)C1(C)C`, 4.42%.
As for `CCCCOC(=O)[C@@H](C)Oc1ccc(Oc2ccc(C(F)(F)F)cn2)cc1`, the “activity change, negative = inhibition” value is -1.6%.
Same read-out and setting: as for `CCC(O)C(C)(C)C` (stereo not given), the figure is -4.62%.
In the case of `O=C(Oc1ccccc1C(=O)O)c1ccccc1O`, the “activity change, negative = inhibition” value was 13.7% [at 42.5 µM].
With `CCOC(=O)CC#N`, the “activity change, negative = inhibition” value is 10.1%.
For the compound `NC(=O)NC(=O)Cc1ccccc1`, the “activity change, negative = inhibition” value was 0.895% [at 42.5 µM].
With `COc1ccc(NS(=O)(=O)c2ccc(N)cc2)nn1`, the “activity change, negative = inhibition” value is 14% [at 42.5 µM].
Consider `COC(OC)C(C)c1ccccc1` (stereo not given), for which the “activity change, negative = inhibition” value was 4.18%.
The same measure, in the same setting: to `CC(=O)c1ccc2c(c1)CCCC2` belongs -7.79%; to `O=CN1CCOCC1`, 10.1%; to `COC(/C=C(\C)CCC=C(C)C)OC`, 16%.

System in the next assay: not listed separately
Nature of the assay: qHTS assay to identify small molecule antagonists of the progesterone receptor (PR) signaling pathway - cell viability counter screen (AID 1346798; active = well fitted cell-killing curve with a large enough effect in the repeat runs; note: nearly all actives have a fitted effect of over 50% in size). As to conditions: PR-UAS-bla HEK293T viability, CellTiter-Glo luminescence, 16 h; series mostly up to 92.4 µM; activity change, negative = cytotoxicity: at the top concentration. The essentials:
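Counter screen for cytotoxicity: viability of PR-UAS-bla HEK293T cells was measured with CellTiter-Glo luminescence following 16 hr compound exposure in the presence of R5020.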
On to `OC[C@@H](O)[C@H](O)[C@@H](O)[C@@H](O)CO`, for which the “activity change, negative = cytotoxicity” value was -15.8%.
Still for that read-out and setting: as for `O=C(O)CCNC(=O)c1ccccc1`, the figure is 16.7% [at 42.5 µM]; as for `CC(C)CCC(=O)CCC(C)C`, -12.2%.
In the case of `CCOC(=O)C(=O)c1csc(NC=O)n1`, the “activity change, negative = cytotoxicity” value was 2.83% [at 42.5 µM].
In the case of `CC(C)C(=O)c1ccccc1`, the “activity change, negative = cytotoxicity” value was -5.04%.
With `FC(F)(F)/C(=N\OCC1OCCO1)c1ccc(Cl)cc1`, the “activity change, negative = cytotoxicity” value is 17.9%.
On to `OCCCCCCCl`, for which the “activity change, negative = cytotoxicity” value was -1.65%.
On the same count and under the same terms, to `CCCCCC(=O)OCC` belongs 6.97%.
In the case of `C=CCOC(=O)c1ccc(C(=O)OCC=C)c(C(=O)OCC=C)c1`, the “activity change, negative = cytotoxicity” value was 3.21%.
The same measure, in the same setting: to `CCN(CCO)c1cccc(C)c1` belongs -16.4%; to `C[N+](C)(C)CC(O)CCl` (stereo not given), 0.673%; to `CCCCCCCCCCCCC`, -5.38%.
The same measure, in the same setting: to `Nc1ccc(S(=O)(=O)Nc2ccccn2)cc1` belongs -0.199% [at 42.5 µM].
Regarding `CCC1COC(=O)O1` (stereo not given), the “activity change, negative = cytotoxicity” value is 6.2%.
The same measure, in the same setting: to `CC1CCC(C(C)(C)S)C(=O)C1` (stereo not given) belongs -11.1%; to `CC1=CC[C@H](CC=O)C1(C)C`, -2.95%; to `CCCCOC(=O)[C@@H](C)Oc1ccc(Oc2ccc(C(F)(F)F)cn2)cc1`, 47.9%.
Still for that read-out and setting: as for `CCC(O)C(C)(C)C` (stereo not given), the figure is -5.76%; as for `O=C(Oc1ccccc1C(=O)O)c1ccccc1O`, -2.6% [at 42.5 µM]; as for `CCOC(=O)CC#N`, 26.8%.
Turning to `C=CCOCC(CO)(COCC=C)COCC=C`, the “activity change, negative = cytotoxicity” value is -17.5% [at 42.5 µM].
On the same count and under the same terms, as for `NC(=O)NC(=O)Cc1ccccc1`, the figure is 22.5% [at 42.5 µM]; as for `O=C1CC[C@H](C(=O)N2CCCCC2)N1`, -3.4% [at 42.5 µM]; as for `COC(OC)C(C)c1ccccc1` (stereo not given), 8.94%.
The same measure, in the same setting: to `CC(=O)c1ccc2c(c1)CCCC2` belongs 5.57%; to `O=CN1CCOCC1`, 1.74%; to `CN[C@@H]1[C@H](O)[C@H](NC)[C@H]2O[C@@]3(O)C(=O)C[C@@H](C)O[C@H]3O[C@@H]2[C@H]1O`, -6.85% [at 42.5 µM].
Still for that read-out and setting: as for `C[C@H](CCC(=O)O)[C@H]1CC[C@H]2[C@@H]3[C@H](O)C[C@@H]4C[C@H](O)CC[C@]4(C)[C@H]3C[C@H](O)[C@]12C`, the figure is 6.7% [at 42.5 µM].
Take `CCN(Cc1cccc(S(=O)(=O)O)c1)c1ccccc1`: the “activity change, negative = cytotoxicity” value was -9.03%.

System in another assay: not listed separately
Put plainly: qHTS assay to identify small molecule agonists of the progesterone receptor (PR) signaling pathway - cell viability counter screen (AID 1346799). Note: nearly all actives have a fitted effect of over 45% in size. The note with it: PR-UAS-bla HEK293T viability, CellTiter-Glo luminescence, 16 h; series mostly up to 92.4 µM; activity change, negative = cytotoxicity: at the top concentration. The essentials: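 Cells (PR-UAS-bla HEK293T) are plated at 3,000/well in 2% charcoal-stripped FBS medium, rested 6 hr, dosed and incubated 16 hr at 37C. CellTiter-Glo is then added and luminescence measured after 30 min at room temperature.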
Turning to `OC[C@@H](O)[C@H](O)[C@@H](O)[C@@H](O)CO`, the “activity change, negative = cytotoxicity” value was 1.27%.
Same read-out and setting: to `CCCCCCCC/C=C\CCCCCCCC(=O)OC[C@@H](O)[C@H]1OC[C@H](O)[C@H]1O` belongs 55.7%; to `O=C(O)CCNC(=O)c1ccccc1`, 5.51% [at 42.5 µM].
The same measure, in the same setting: to `Nc1nc(=O)n([C@@H]2O[C@H](CO)[C@@H](O)[C@@H]2F)cc1I` belongs 0% [at 42.5 µM].
Same read-out and setting: as for `CC(C)CCC(=O)CCC(C)C`, the figure is 6.54%; as for `CCOC(=O)C(=O)c1csc(NC=O)n1`, -10.8% [at 42.5 µM].
Consider `CC(C)C(=O)c1ccccc1`, for which the “activity change, negative = cytotoxicity” value was -7.13%.
Turning to `FC(F)(F)/C(=N\OCC1OCCO1)c1ccc(Cl)cc1`, the “activity change, negative = cytotoxicity” value is -1.85%.
As for `OCCCCCCCl`, the “activity change, negative = cytotoxicity” value was 9.21%.
The same measure, in the same setting: to `CCCCCC(=O)OCC` belongs 5.35%.
Take `C=CCOC(=O)c1ccc(C(=O)OCC=C)c(C(=O)OCC=C)c1`: the “activity change, negative = cytotoxicity” value was -1.6%.
On the same count and under the same terms, to `CC(C)COC(=O)/C=C/c1ccccc1` belongs 5.53%.
With `C[N+](C)(C)CC(O)CCl` (stereo not given), the “activity change, negative = cytotoxicity” value was 6.65%.
`CCCCCCCCCCCCC`: the “activity change, negative = cytotoxicity” value is -6.1%.
Still for that read-out and setting: to `Nc1ccc(S(=O)(=O)Nc2ccccn2)cc1` belongs 3.24% [at 42.5 µM]; to `CCC1COC(=O)O1` (stereo not given), 1.33%; to `CC1CCC(C(C)(C)S)C(=O)C1` (stereo not given), -16.6%.
On to `CC1=CC[C@H](CC=O)C1(C)C`, for which the “activity change, negative = cytotoxicity” value was -13.4%.
The same measure, in the same setting: as for `CCCCOC(=O)[C@@H](C)Oc1ccc(Oc2ccc(C(F)(F)F)cn2)cc1`, the figure is -0.753%.
The same measure, in the same setting: as for `CCC(O)C(C)(C)C` (stereo not given), the figure is 5.53%; as for `O=C(Oc1ccccc1C(=O)O)c1ccccc1O`, -6.81% [at 42.5 µM]; as for `CCOC(=O)CC#N`, 11.7%.
Same read-out and setting: to `C=CCOCC(CO)(COCC=C)COCC=C` belongs -5.41% [at 42.5 µM]; to `NC(=O)NC(=O)Cc1ccccc1`, 5.23% [at 42.5 µM].
On to `O=C1CC[C@H](C(=O)N2CCCCC2)N1`, for which the “activity change, negative = cytotoxicity” value was 2.97% [at 42.5 µM].
The same measure, in the same setting: to `COc1ccc(NS(=O)(=O)c2ccc(N)cc2)nn1` belongs 3.12% [at 42.5 µM]; to `COC(OC)C(C)c1ccccc1` (stereo not given), -3.44%.
On the same count and under the same terms, as for `CC(=O)c1ccc2c(c1)CCCC2`, the figure is 12.3%; as for `O=CN1CCOCC1`, 13.4%.
The same measure, in the same setting: to `CN[C@@H]1[C@H](O)[C@H](NC)[C@H]2O[C@@]3(O)C(=O)C[C@@H](C)O[C@H]3O[C@@H]2[C@H]1O` belongs -10.5% [at 42.5 µM].
Take `C[C@H](CCC(=O)O)[C@H]1CC[C@H]2[C@@H]3[C@H](O)C[C@@H]4C[C@H](O)CC[C@]4(C)[C@H]3C[C@H](O)[C@]12C`: the “activity change, negative = cytotoxicity” value is -2.2% [at 42.5 µM].
The same measure, in the same setting: to `CCc1nccnc1C` belongs 0.777%.
Still for that read-out and setting: to `CCN(Cc1cccc(S(=O)(=O)O)c1)c1ccccc1` belongs -4.01%.
